An excerpt weighted towards active compounds, which were near 3.2% of everything screened.
LASV entry inh – qHTS for Inhibitors of binding or entry into cells for Lassa Virus. Lassa virus pseudotype entry inhibition, cell reporter. Potency, µM (top dose mostly 37.9 µM), for the others: at the top dose activity change, negative = inhibition, most hits filed as inhibitors. 300,000 compounds, 1.2% hits; calls by dose curve; tested in HEK293 cells; also: nearly all actives have a fitted effect of over 50% in size
MARV entry inh – qHTS for inhibitors of binding or entry into cells for Marburg Virus | AID 540276, 2011 | Marburg virus pseudotyped entry inhibition, cell reporter | Potency, µM (highest dose often 37.8 µM), without a hit: top-dose activity change, negative = inhibition, actives largely listed as inhibitors | 300,000 compounds, 1.8% hits; calls by dose curve; tested in HEK293 cells
VACV Venus inh – qHTS for Stage-Specific Inhibitors of Vaccinia Orthopoxvirus: Venus Reporter Primary qHTS | Vaccinia virus Venus reporter expression, fluorescence | Potency, µM (titrated, usually from 36.5 µM), for the others: top-dose activity change, negative = inhibition, actives largely listed as inhibitors | 330,000 compounds, 0.46% hits; calls by dose curve; tested in A549 cells; also: nearly all actives have a fitted effect of over 30% in size
Vaccinia mCherry – qHTS for Stage-Specific Inhibitors of Vaccinia Orthopoxvirus: mCherry Reporter Primary qHTS. Vaccinia virus mCherry reporter infection, fluorescence. Potency, µM (titrated, usually from 36.5 µM), for inactives: at the highest dose activity change, negative = inhibition, most hits filed as inhibitors. 310,000 compounds, 0.63% hits; calls by dose curve; tested in A549 cells; also: nearly all actives have a fitted effect of over 35% in size
FMDV inh – High Throughput Screening for Foot and Mouth Disease Virus Antivirals; Potency, µM (series often up to 57.9 µM), for inactives: at the top dose activity change, negative = inhibition, actives largely listed as inhibitors; 410,000 compounds, 1.2% hits; FMDV antiviral cell-based qHTS; calls by dose curve; tested in HEK293T cells; also: read-out not given here; nearly all actives have a fitted effect of over 45% in size
* = called active by the depositor; ! = not active in a repeat; [ ] = remark or other dose. % is scaled to controls: 0 for no effect and ±100 for the full control effect; potency is read from the fitted curve at half-maximal effect.

Screening COc1cc(CN2CCCC(n3cc(C(=O)N4CCCCC4)nn3)C2)cc(OC)c1OC (configuration not stated) returned VACV Venus inh -4%, Vaccinia mCherry 1% and FMDV inh -9%.
Screening O=C1CSC(c2cn(-c3ccccc3)nc2-c2cc3ccccc3oc2=O)N1Cc1ccccc1 (configuration not stated) returned LASV entry inh 11µM*, MARV entry inh inconclusive, VACV Venus inh inconclusive, Vaccinia mCherry -6%[1.46 µM] and FMDV inh -18%.
`Oc1ccccc1-c1cc(-c2ccccc2Cl)[nH]n1` gave LASV entry inh 10µM*, MARV entry inh -16%, VACV Venus inh inconclusive, Vaccinia mCherry inconclusive and FMDV inh -20%.
Screening CC(C)n1c(CN(C)Cc2ccccc2)nc2c1c(=O)n(C)c(=O)n2C returned LASV entry inh inconclusive, MARV entry inh inconclusive, VACV Venus inh -8%, Vaccinia mCherry inactive and FMDV inh 18µM*.
For CN1CCc2ccccc2Cc2[nH]c3ccccc3c2CC1 the results were LASV entry inh -7%, MARV entry inh 11µM*!, VACV Venus inh -9%, Vaccinia mCherry inactive and FMDV inh -20%.
`CCCCC(=O)NC(c1ccc(N(C)C)cc1)c1ccc2cccnc2c1O` (configuration not stated) gave LASV entry inh inconclusive, MARV entry inh inconclusive, VACV Venus inh -27%, Vaccinia mCherry 1.3µM* and FMDV inh 10%.
`COc1cc2c(cc1C(F)(F)F)N(C(=O)Nc1cc(F)cc(-c3cccnc3)c1)CC2` gave MARV entry inh 1.3µM*, VACV Venus inh -27%, Vaccinia mCherry -5% and FMDV inh -4%.
`CCc1ccc(C(=O)c2cn(CC(=O)Nc3cccc(OC)c3)c3cc4c(cc3c2=O)OCO4)cc1` gave LASV entry inh 9%[46.1 µM], MARV entry inh inconclusive, VACV Venus inh -7%, Vaccinia mCherry -13% and FMDV inh -12%.
CCOc1ccc(-n2c(SCC(=O)N3CCC(C)CC3)nc3c([nH]c4ccccc43)c2=O)cc1 was read as LASV entry inh 16%[46.1 µM], VACV Venus inh -16%, Vaccinia mCherry -15% and FMDV inh -19%.
For CCN(CC)CCCn1c(C)cc2c(c1=O)[C@@H](c1cccc(Cl)c1)C(C#N)=C(N)O2 the results were MARV entry inh 11µM*.
For COc1ccc(C=NNc2nc3ccccc3s2)cc1 the results were LASV entry inh inconclusive, MARV entry inh 7.1µM*, VACV Venus inh 6%, Vaccinia mCherry inconclusive and FMDV inh -61%.
CCOc1cnn(Cc2ccccc2)c(=O)c1SCc1ccccc1 was read as LASV entry inh 11%, MARV entry inh 11%, VACV Venus inh -10%, Vaccinia mCherry -3% and FMDV inh -5%.
c1ccc(N(c2ccccc2)c2nc(N3CCCC3)nc(-n3ccnc3)n2)cc1 was read as LASV entry inh 1.6µM*, MARV entry inh inconclusive and FMDV inh inconclusive.
Screening O=C(C(NS(=O)(=O)c1cccs1)c1ccccc1)N1CCN(c2ccccc2F)CC1 (configuration not stated) returned LASV entry inh 7.3µM*, MARV entry inh inconclusive, VACV Venus inh -12%, Vaccinia mCherry -2% and FMDV inh -17%.
Screening CCCCN1CC(COCc2ccccc2)Oc2cccc(Oc3ccc(C(C)C)cc3)c2S1(=O)=O (configuration not stated) returned LASV entry inh -3%[46.1 µM], VACV Venus inh inconclusive, Vaccinia mCherry -19% and FMDV inh 9%.
`C=CCN1C(=S)N=NC1c1ccccc1` (configuration not stated) gave MARV entry inh 8%.
`CCOC(=O)c1cc2c(=O)n3ccccc3nc2n(Cc2ccco2)c1=NC(=O)c1cccnc1` gave LASV entry inh inconclusive, MARV entry inh 7.3µM*, VACV Venus inh -11%, Vaccinia mCherry -14% and FMDV inh -2%.
For COc1ccc(CC(=O)Nc2ccc(-c3cn4ccccc4n3)cc2)cc1 the results were LASV entry inh inconclusive, MARV entry inh -24%, VACV Venus inh -15% and FMDV inh 0%.
`COCc1[nH]nc2c1[C@@H](c1sccc1C)C(C#N)=C(N)O2` gave MARV entry inh -12%.
`Cc1ccc(NC(=O)c2ccc(S(=O)(=O)N(C)c3ccccc3)cc2)cc1S(=O)(=O)N1CCOCC1` gave FMDV inh 13µM*.
`c1ccc(N2CCN(c3ncnc4c3nc3n4CCCC3)CC2)cc1` gave LASV entry inh inconclusive, VACV Venus inh inconclusive, Vaccinia mCherry -29% and FMDV inh 14µM*.
`Cc1cc(N/N=C/c2ccc(Cl)cc2)nc(NCc2ccccc2)n1` gave LASV entry inh inconclusive, MARV entry inh inconclusive, VACV Venus inh -11%, Vaccinia mCherry inconclusive and FMDV inh -14%.
COc1ccc(CN2CCOc3ccc(CN4CCN(CCO)CC4)cc3C2)c2ccccc12 was read as VACV Venus inh -12%, Vaccinia mCherry -20% and FMDV inh -7%.
For Cc1ccc(-c2ccc(C(=O)NCc3ccc(Cl)cc3)o2)c2ccccc12 the results were LASV entry inh 21µM*, MARV entry inh 5%, VACV Venus inh -19%, Vaccinia mCherry inconclusive and FMDV inh -25%.
`CC(=O)Nc1ccc(NC(=O)c2ccccc2CCc2ccccc2)cc1` gave LASV entry inh 10µM*, MARV entry inh inconclusive, VACV Venus inh 4%, Vaccinia mCherry inactive and FMDV inh -20%.
For CNCCOc1ccccc1-c1ccccc1 the results were LASV entry inh -5%, MARV entry inh -21%, VACV Venus inh -16%, Vaccinia mCherry -22% and FMDV inh 5%.
CCN(CC)CCCCCCCCOC(=O)c1cc(OC)c(OC)c(OC)c1 was read as LASV entry inh inconclusive, MARV entry inh 23µM*, VACV Venus inh inconclusive, Vaccinia mCherry inconclusive and FMDV inh -8%.
For COc1cc(NC(=O)CSc2ncnc3c2cnn3Cc2ccccc2)cc(OC)c1 the results were LASV entry inh -1%, MARV entry inh inconclusive and FMDV inh 4%.
For CCC(=O)N1CCN(c2ccc(NC(=O)COc3ccc(C)cc3C)cc2)CC1 the results were LASV entry inh 15%, MARV entry inh inconclusive, VACV Venus inh -5%, Vaccinia mCherry -12% and FMDV inh -15%.
`COc1ccc(-c2cnc3c(NC=O)cc(-c4cccc(NS(C)(=O)=O)c4)cn23)cc1OC` gave VACV Venus inh 8.9µM*, Vaccinia mCherry 6.3µM* and FMDV inh -22%.
